Compounds without any hit were thinned out: in the full panel of roughly 83,000, 20% have a hit.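 In brief: 96-well plates, 48 h treatment, single concentration, percent growth endpoint.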 Unmarked numbers belong to inactive results. Active and inactive are the calls of the source. How the source made its calls: active means growth percent below 10; inactive means the rest.
Assays:
Test in all cases: NCI-60 one-dose screen, 48 h (100 = growth as untreated, 0 = no growth, -100 = all killed)
Conditions in all cases: 10 µM unless noted
NCI-H23 lung = tested on: NCI-H23 lung
NCI-H226 lung = tested on: NCI-H226 lung
NCI-H322M lung = tested on: NCI-H322M lung
HOP-62 NSCLC = tested on: HOP-62 NSCLC
NCI-H460 lung = tested on: NCI-H460 lung
HOP-92 NSCLC = tested on: HOP-92 NSCLC
NCI-H522 lung = tested on: NCI-H522 lung
A549/ATCC NSCLC = tested on: A549/ATCC NSCLC
786-0 renal = tested on: 786-0 renal
COLO 205 colon = tested on: COLO 205 colon
DU-145 prostate = tested on: DU-145 prostate
K-562 leukemia = tested on: K-562 leukemia
MALME-3M melanoma = tested on: MALME-3M melanoma
MDA-MB-231 breast = tested on: MDA-MB-231 breast
RXF 393 renal = tested on: RXF 393 renal
SF-268 CNS = tested on: SF-268 CNS
SF-295 CNS = tested on: SF-295 CNS
SF-539 CNS = tested on: SF-539 CNS
UACC-257 melanoma = tested on: UACC-257 melanoma
M14 melanoma = tested on: M14 melanoma

SMILES | growth (NCI-H23 lung) | growth (NCI-H226 lung) | growth (NCI-H322M lung) [%] | growth (HOP-62 NSCLC) | growth (NCI-H460 lung) | growth (HOP-92 NSCLC) | growth (NCI-H522 lung) | growth (A549/ATCC NSCLC) | growth (786-0 renal) | growth (COLO 205 colon) | growth (DU-145 prostate) | growth (K-562 leukemia) | growth (MALME-3M melanoma) | growth (MDA-MB-231 breast) | growth (RXF 393 renal) | growth (SF-268 CNS) | growth (SF-295 CNS) | growth (SF-539 CNS) | growth (UACC-257 melanoma) | growth (M14 melanoma)
Nc1ncnc2c1N=C(c1ccc3c(c1)OCO3)CC(c1ccc([N+](=O)[O-])cc1)N2 (stereo not given) | 74.7% | 83% | 90.5 | 66.9% | 96.2% | 41.9% | 95.3% | 58.7% | 51.8% | 97.6% | 96.8% | 96.5% | 108% | 55.9% | 50.4% | 86.2% | 296% | 86.8% | 77.8% | 92.2%
O=c1oc2ccccc2cc1C1=NN=C(SCc2ccccc2)SC1 | 94.9% | 96.6% | 102 | 82.9% | 112% | 87.2% | 89.2% | 96.6% | 94.8% | 113% | 100% | 91.4% | 99.3% | 101% | 109% | 97.1% | 98.9% | 96.5% | 110% | 95.7%
CC(C)(C)c1cc(-c2nc3ccc(N4CCN(S(C)(=O)=O)CC4)cc3[nH]2)cc(C(C)(C)C)c1O | 96.2% | 91.9% | 100 | 76.7% | 90.6% | 85.6% | 78.1% | 83.4% | 101% | 101% | 99.1% | 78.4% | 82.4% | 104% | 92.6% | 93.1% | 91.1% | 86.5% | 98.9% | 98.3%
O=C(CI)NC1Oc2ccccc2-c2oc(=O)c(-c3ccccc3)cc21 (stereo not given) | -55.7% (active) | -43.3% (active) | 105 | -3.99% (active) | 0.996% (active) | -72.4% (active) | -75.6% (active) | 94.7% | -79.3% (active) | -53.5% (active) | -93.8% (active) | -13% (active) | -77.1% (active) | -68.8% (active) | -89.4% (active) | -72.2% (active) | 87.4% | -89.5% (active) | 77.3% | -39.8% (active)
CC/C(=C(/c1ccc(Cl)cc1)c1ccc(OCCN2CCCC2)cc1)c1ccc(OC)cc1 | 52.9% | 89% | 79.7 | 92.6% | 37.6% | 67% | 82.7% | 61.9% | 71.9% | 64.7% | 86.3% | 5% (active) | 79.8% | 80.2% | 67% | 87.1% | 66% | 82.6% | 74.8% | 50.3%
COc1cc(-n2cc(-c3cc(O)c(C/C=C(\C)CCC=C(C)C)c(O)c3)nn2)cc2c1O[C@]1(C)CC[C@@H](O)C(C)(C)[C@H]1C2 | 26.2% | 52.7% | 35.4 | -15.1% (active) | 10.4% | -6.06% (active) | -26.6% (active) | 10.3% | 6.92% (active) | 12.5% | 30.6% | 3.36% (active) | -0.848% (active) | -30.7% (active) | -60.6% (active) | 20.9% | -53% (active) | -40.4% (active) | 27.4% | -17.5% (active)
CCOC(=O)c1ccc2[nH]c(O)c(C(=Nc3ccc(N(C)C(=O)CN4CCN(C)CC4)cc3)c3ccccc3)c2c1 | -59.3% (active) | 15.5% | 11.7 | -5.97% (active) | -27.1% (active) | 30.3% | -48.8% (active) | -20.5% (active) | -95% (active) | -56.3% (active) | -9.05% (active) | -20.8% (active) | -88.9% (active) | -72.3% (active) | -97.7% (active) | 7.68% (active) | -6.29% (active) | -91.1% (active) | -55.4% (active) | -78.5% (active)
O=[N+]([O-])c1ccc(N/N=C(/C(=N/Nc2ccc([N+](=O)[O-])cc2)c2ccccc2)c2ccccc2)cc1 | 82.5% | 97.5% | 81.1 | 76.6% | 46.2% | 107% | 50.8% | 90.9% | 103% | 87.3% | 9.75% (active) | 84.4% | 100% | 81.9% | 62.8% | 104% | 69.3% | 94.2% | 98.9% | 80.2%
N#C/C(=C\c1ccc(-c2ccc(Cl)cc2)o1)C(=O)Nc1ncc(Cc2ccc(Cl)cc2)s1 | 31.8% | 65% | 22.8 | -9.27% (active) | -38.3% (active) | 94.6% | 46.3% | -8.3% (active) | 42% | 57.2% | 19.6% | 62.2% | 5.36% (active) | 36.7% | 109% | 71.6% | 9.09% (active) | 27.1% | -28.3% (active) | 39.1%
Oc1c(Cl)cc(Cl)c2ccc(Cn3cc(-c4cc(C(F)(F)F)cc(C(F)(F)F)c4)nn3)nc12 | 77.3% | 82.1% | 103 | 101% | 101% | 24.8% | -39.4% (active) | 95.5% | 97.3% | 66.4% | 21.9% | 6.87% (active) | -13.2% (active) | 87% | -12.8% (active) | 77.2% | 106% | 43.3% | 49.9% | 47.8%
O=C(COc1ccc(-c2nc3ccccc3[nH]2)cc1)N=Nc1c(O)[nH]c2ccc(Cl)cc12 | 87.3% | 97% | 101 | 99.9% | 30.7% | 93% | 93.6% | 99% | 46% | 53.3% | 91.9% | 2.09% (active) | 93.3% | 84.6% | 88.2% | 99.3% | 91.2% | 93.3% | 104% | 87%
CS(=O)(=O)Nc1cc(-c2ccc3ncnc(Nc4ccc5c(cnn5Cc5ccccn5)c4)c3c2)cnc1Cl | 76.7% | 81.3% | 86.2 | 68.8% | 85.8% | 2.29% (active) | 67.9% | 89.2% | 84.3% | 93.1% | 90% | 92.1% | 39.5% | 71.5% | 72.8% | 51.5% | 91.5% | 69.9% | 88.1% | 75.5%
O=C(O)CNC1=C(Cl)C(=O)c2ccccc2C1=O | 88% | 109% | 103 | 95.4% | 102% | 74.1% | 78.8% | 96.6% | 101% | 113% | 112% | 93.4% | 118% | 83% | 128% | 103% | 92.1% | 123% | 91.1% | 98.3%
COCCn1c(-c2csc(-c3cn(C)c4ccc(OC)cc34)n2)cc2cccnc21 | 63.8% | 81.3% | 82.4 | 60.9% | 21.7% | 67.5% | -24.5% (active) | 48% | 30.9% | 37.5% | 62.7% | -25.5% (active) | 106% | 43.6% | 52.3% | 64.1% | 58.9% | 58.9% | 54.5% | 44.2%
C/C(=N/O)c1ccc(F)cc1 | 84% | 91.5% | 111 | 92.8% | 36.6% | 109% | 55.4% | 103% | 107% | 90.6% | 5.59% (active) | 92.7% | 130% | 88% | 64.1% | 102% | 75% | 119% | 95.3% | 94.9%
